Assay outcomes deposited in PubChem BioAssay by National Center for Advancing Translational Sciences (NCATS).
Pf growth 48h = inhibits P. falciparum growth in the first generation, 48 h; P. falciparum luciferase growth in erythrocytes, 48 h; Potency, µM (doses to about 28.7 µM), for inactives: at the top dose activity change, negative = inhibition, usual class: inhibitors; 310,000 tested, 5.9% active; also: potency is read from the fitted curve at half-maximal effect; % is scaled to controls: 0 for no effect and ±100 for the full control effect
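Cell-based growth assay: transgenic P. falciparum expressing firefly luciferase, cultured in red cells within RPMI 1640 containing 0.5% w/v Albumax, 24 mM bicarbonate and gentamycin. A drop in luciferase activity indicates inhibition.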
Pf growth 96h = inhibits malaria parasite growth, 96 h | 320,000 tested, 6.9% active | P. falciparum luciferase reporter growth, 96 h | AID 504834 | Potency, µM (doses to about 28.7 µM), for the others: at the highest dose activity change, negative = inhibition, usual class: inhibitors; also: potency is read from the fitted curve at half-maximal effect; % is scaled to controls: 0 for no effect and ±100 for the full control effect
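Luminescence readout: decreased luciferase signal marks inhibited growth of reporter-expressing P. falciparum in infected red cells (2% hematocrit, 0.05% parasitemia final), exposed to compound two generations (96 h, 37 C, 5% CO2).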
Cycloheximide cs = counter-screen hit for Shiga toxin inhibitors, cycloheximide | cell reporter, cycloheximide protein synthesis inhibition counterscreen | max response, % | 300,000 tested, 12% active | AID 2314; in the data active = max response mostly above about 13%, no sharp cut-off; inactive = mostly below about 14%; also: read at 38.3 µM for the half of the compounds with a filed dose; 0% is about no effect
HCMV antiviral = inhibitors of human cytomegalovirus; AID 1259415; HFF cells, HCMV-luciferase reporter, 72 h; hits give low values; activity change, negative = inhibition, % at 57.5 µM; 410,000 tested, 4.5% active; in the data active = activity change below about -60%; inconclusive = no clear call, values can overlap the other calls; inactive = above about -39%; also: % is scaled to controls: 0 for no effect and ±100 for the full control effect
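HFF cells seeded 16 h at 37C, treated with compounds, infected with luciferase-reporter HCMV at MOI 1 PFU/cell; luciferase read at 72 h post infection, normalized to buffer-only and Salinomycin controls.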
Shiga toxin inh = blocks Shiga toxin action in Vero cells; inhibition, % at 38.7 µM; AID 2315; 290,000 tested, 9.2% active; Vero cells, Shiga toxin protein synthesis inhibition reporter; in the data active = inhibition mostly above about 28%, no sharp cut-off; inactive = mostly below about 43%; also: 0% is about no effect
* = called active by the depositor; [ ] = remark or other dose. An excerpt weighted towards active compounds, which were near 20% of everything screened. Unless noted, calls follow the shape of the dose curve; as a rule, active = well fitted inhibition curve with a large enough effect; inconclusive = small, poorly fitted or top-dose-only effect, or another doubt; inactive = no such curve, though single readings can be large or run the other way.

`CCC1=C2CC[C@H]3C(=O)N(c4ccccc4)C(=O)[C@H]3[C@H]2[C@@]2(C)C(=NCc3ccccc3)OC(=O)N2C1=O` gave Pf growth 48h inconclusive, Pf growth 96h inconclusive, Cycloheximide cs -5, HCMV antiviral 30 and Shiga toxin inh -7.
For COc1ccc(OC)c(NS(=O)(=O)c2c(C)nc3sccn3c2=O)c1 the results were Pf growth 48h -15%, Pf growth 96h 26%, Cycloheximide cs -4, HCMV antiviral 49 and Shiga toxin inh -4.
Screening O=S(=O)(CC(CN1CCCC1)N1CCCC1)c1ccc2ccccc2c1 (stereo unspecified) returned Pf growth 48h inconclusive, Pf growth 96h 4.1µM*, Cycloheximide cs 2, HCMV antiviral -102* and Shiga toxin inh 3.
`CSc1ccc(N2C(=O)NC3(CCCCC3)C2=O)cc1` gave Pf growth 96h 19%, Cycloheximide cs 18*, HCMV antiviral 164 and Shiga toxin inh 26.
Screening CC(C)(C)C1CCc2c(sc3nc(-c4cc5cc(Br)ccc5oc4=O)[nH]c(=O)c23)C1 (stereo unspecified) returned HCMV antiviral 39.
COc1cc(OC)c2c(-c3ccccc3)cc(=O)oc2c1C(CCN1CCCC1)c1ccc2c(c1)OCO2 (stereo unspecified) was read as Pf growth 48h inconclusive, Pf growth 96h 8.3µM*, Cycloheximide cs -7, HCMV antiviral -33 and Shiga toxin inh -8.
`Cc1nn2c(NCCN(C)C)c3c(nc2c1-c1ccccc1)CCCC3` gave Pf growth 48h inconclusive, Pf growth 96h 2.1µM*, Cycloheximide cs -1, HCMV antiviral inconclusive and Shiga toxin inh 1.
Screening Cc1ccc(S(=O)(=O)n2c(N)nc3ccccc32)cc1 returned Pf growth 48h 23%, Pf growth 96h -29%, Cycloheximide cs -2 and HCMV antiviral 33.
`Cc1ccc2c(CNC3CCC(C)CC3)c(C(=O)O)n(Cc3cccc(F)c3)c2c1` (stereo unspecified) gave HCMV antiviral 9.
CCCc1cc(=O)oc2cc(OCC(=O)Nc3ccccn3)ccc12 was read as Pf growth 48h 101%, Pf growth 96h 181%, Cycloheximide cs 25*, HCMV antiviral 84 and Shiga toxin inh 67*.
Screening O=C(Nc1ccc(O)cc1)C1CCCO1 (stereo unspecified) returned Pf growth 96h -17%, Cycloheximide cs -2, HCMV antiviral 9 and Shiga toxin inh 8.
`CC1CC1C(=O)OCC(=O)Nc1cccc([N+](=O)[O-])c1` (stereo unspecified) gave Pf growth 48h inconclusive, Pf growth 96h 18%, Cycloheximide cs 32*, HCMV antiviral -23 and Shiga toxin inh 65*.
Screening COc1ccc(C(c2nnnn2Cc2ccccc2)N2CCN(C(=O)c3ccco3)CC2)cc1 (stereo unspecified) returned Pf growth 48h inconclusive, Cycloheximide cs 28*, HCMV antiviral 28 and Shiga toxin inh -3.
C=CCN1CC(O)=C(c2nc3ccccc3[nH]2)C1=N was read as Pf growth 48h 156%, Pf growth 96h -4%, Cycloheximide cs 56*, HCMV antiviral inconclusive and Shiga toxin inh 128*.
Screening CCc1ccc(NC(=O)COc2ccc(/C=C(/C#N)c3nc4ccccc4[nH]3)cc2OC)cc1 returned Pf growth 48h 2.6µM*, Pf growth 96h inconclusive, Cycloheximide cs 22*, HCMV antiviral -1 and Shiga toxin inh active.
For O=C(NCc1ccc2c(c1)OCO2)c1cc2ccccc2oc1=O the results were Pf growth 48h 8%, Pf growth 96h 1%, Cycloheximide cs -1, HCMV antiviral -2 and Shiga toxin inh 13.
Cc1cc(NC(=O)C2CC2)n(-c2nc3ccccc3s2)n1 was read as Pf growth 48h 14%, Pf growth 96h 1%, Cycloheximide cs 18*, HCMV antiviral 44 and Shiga toxin inh 36*.
For CNC(=S)N(Cc1ccc(OC)cc1)C1CC(=O)N(c2ccc(OC)cc2)C1=O (stereo unspecified) the results were Pf growth 48h -22%, Pf growth 96h inconclusive, Cycloheximide cs -1, HCMV antiviral inconclusive and Shiga toxin inh 3.
Screening COC(=O)c1cc2c(cc1NC(=O)c1c(C)nn(-c3ccc(C)cc3)c1-n1cccc1)OCO2 returned HCMV antiviral 55.
For Cc1cc(C)c2c(=O)n(-c3ccccc3)[nH]c2n1 the results were Pf growth 48h 201%, Cycloheximide cs 51*, HCMV antiviral 24 and Shiga toxin inh 88*.
`CCCC(CCC)C(=O)Nc1cc(-c2cn3cccnc3n2)ccc1OC` gave HCMV antiviral -6.
`CCCCCc1ccc(-c2cn(CCCOCc3ccccc3)nn2)cc1` gave Pf growth 48h 30%, Pf growth 96h -51%, Cycloheximide cs -2, HCMV antiviral -13 and Shiga toxin inh -3.
Screening O=C(Nc1ccccc1SCC1CSc2nc3ccccc3c(=O)n21)c1ccccc1 (stereo unspecified) returned Pf growth 48h inconclusive, Pf growth 96h inconclusive, Cycloheximide cs -3, HCMV antiviral -70* and Shiga toxin inh 17.
`CCCNC(=O)c1nnsc1Sc1ccc(Cl)cc1` gave Pf growth 48h 23%, Pf growth 96h -6%, Cycloheximide cs 23*, HCMV antiviral 24 and Shiga toxin inh 87*.
O=C(Nc1cccc(-n2cccn2)c1)C1CCCN(Cc2cc3ccccc3[nH]2)C1 (stereo unspecified) was read as Pf growth 48h inconclusive, Pf growth 96h -30%, Cycloheximide cs -3, HCMV antiviral -11 and Shiga toxin inh 10.
`Cc1c(-c2nc(-c3cccnc3)no2)cccc1[N+](=O)[O-]` gave Pf growth 48h -1%, Pf growth 96h 14%, Cycloheximide cs 24*, HCMV antiviral 74 and Shiga toxin inh 38.
For Cc1cc(C)cc(N2C(N)=NC(N)=NC2c2ccccc2F)c1 (stereo unspecified) the results were Pf growth 48h 3.3µM*, Pf growth 96h 36%, Cycloheximide cs -4, HCMV antiviral inconclusive and Shiga toxin inh -3.
For C=CCn1c(C)cc(C(=O)CSc2nc3ccccc3o2)c1C the results were Pf growth 48h -52%, Pf growth 96h inconclusive, Cycloheximide cs 62*, HCMV antiviral inconclusive and Shiga toxin inh 110*.
Screening COc1ccc(NC(=O)CSc2ccccc2)c([N+](=O)[O-])c1 returned Pf growth 48h 110%, Pf growth 96h -77%, Cycloheximide cs 60*, HCMV antiviral -40 and Shiga toxin inh 99*.
CCOc1ccc(-c2[nH]ncc2-c2csc(C)n2)c(O)c1 was read as Pf growth 48h -3%, Pf growth 96h -6%, Cycloheximide cs 2, HCMV antiviral -7 and Shiga toxin inh -20.
`CCC(C)c1ccc(OCC(=O)Nc2cccc(-c3nc4ncccc4o3)c2)cc1` (stereo unspecified) gave HCMV antiviral 20.
For CCOC(=O)c1c(NC(C)=O)c2c3c(sc2n1Cc1nc(-c2ccccc2Cl)oc1C)CCCC3 the results were HCMV antiviral -20.
CCOC(=O)N1CCc2c(sc3c2c(=O)n(CCc2ccccc2)c(=O)n3CC(=O)Nc2ccccc2C)C1 was read as HCMV antiviral -35.
Screening CCC(C(=O)Nc1ccc(C)cc1)c1ccccc1 (stereo unspecified) returned Pf growth 48h -2%[5.75 µM], Pf growth 96h 37%, Cycloheximide cs -3, HCMV antiviral -14 and Shiga toxin inh -7.
Screening Cc1ccn2cc(CCNC(=O)CC3CCCCC3)nc2c1 returned Pf growth 48h 30%, Pf growth 96h 0%, Cycloheximide cs 9, HCMV antiviral 54 and Shiga toxin inh -11.
